# Only some compounds are listed: those with a hit (about 2.8% of all), similar ones and a draw of the others.
# Pol kappa inh-1: blocks human DNA polymerase kappa activity. Q9UBT6. Potency, µM (highest dose often 107 µM), for the others: top-dose activity, negative = inhibition, actives largely listed as inhibitors. AID 588579. 0.53% of 400,000 active. purified Pol kappa, fluorescent DNA synthesis assay, 10 min; also: potency is read from the fitted curve at half-maximal effect; % is scaled to controls: 0 for no effect and ±100 for the full control effect
#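 Readout: fluorescence, taken kinetically at 0 and 10 min. Conditions: 10 nM Pol kappa, 15 min RT compound preincubation, 50 nM substrate final. Controls: enzyme-free buffer wells.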
# PI5P4Ka inh: inhibitors of human PI5P4K alpha. PI5P4Kalpha enzyme, ADP-Glo luminescence, 60 min; active compounds read low. max response, %. 1.2% of 330,000 active. AID 652105; active = max response of -50% or lower; inconclusive = between -30% and -50%; inactive = -30% or higher; also: value at the top dose of about 77 µM; % is scaled to controls: 0 for no effect and ±100 for the full control effect
#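 Reactions run in 0.038 M HEPES pH 7.4, 0.28 mM EGTA, 0.1% CHAPS and 5% DMSO, with PI5P4Kalpha, substrate, compound and 5 microM ATP final, one hour at room temperature. Readout is ADP-Glo luminescence.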
# FEN1 inh: human FEN1 inhibition; AID 588795; Potency, µM (doses to about 114 µM), for inactives: at the highest dose activity change, negative = inhibition, actives largely listed as inhibitors; Recombinant FEN1 flap cleavage, fluorescence, 15 min; 0.35% of 390,000 active; also: potency is read from the fitted curve at half-maximal effect; % is scaled to controls: 0 for no effect and ±100 for the full control effect; nearly all actives have a fitted effect of over 65% in size
#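 Recombinant FEN1 (10 nM) was preincubated with pin-transferred compounds for 15 min at room temperature, then flap DNA substrate (50 nM final) was added. Plates were read at 0 and 15 min, and normalized concentration–response data were fitted to a four-parameter Hill equation.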
# POLI inh: inhibitors of human DNA polymerase iota; Pol iota fluorescent replication assay, 10 min; Potency, µM (top dose mostly 115 µM), without a hit: top-dose activity, negative = inhibition, usual class: inhibitors; AID 588590; 1% of 390,000 active; Q9UNA4; also: potency is read from the fitted curve at half-maximal effect
#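 Pol iota at 10 nM preincubated 15 min with compounds at room temperature; reaction started with fluorescent substrate, 50 nM final. Fluorescence read kinetically at 0 and 10 min; buffer-only wells as negative control.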
# POLB inh: blocks human DNA polymerase beta activity. P06746. Pol beta primer extension/strand displacement, fluorescence kinetic. Potency, µM (highest dose often 114 µM), inactives show at the highest dose activity change, negative = inhibition, usual class: inhibitors. 1.3% of 340,000 active. AID 485314; also: potency is read from the fitted curve at half-maximal effect; % is scaled to controls: 0 for no effect and ±100 for the full control effect
#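 10 nM enzyme + cpd, 15 min RT; start with substrate 50 nM final; read 0 min and after 10 min RT. Corrected, normalized data; 4-parameter Hill curve fit.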
# Pol eta inh-1: inhibitors of human DNA polymerase eta; Q9Y253; recombinant Pol eta, fluorescent DNA replication assay; Potency, µM (series often up to 114 µM), without a hit: at the top dose activity change, negative = inhibition, hits mostly inhibitors; 1.2% of 390,000 active; AID 588591; also: potency is read from the fitted curve at half-maximal effect; % is scaled to controls: 0 for no effect and ±100 for the full control effect
# Target sequence (Q9Y253 whole entry, looked up): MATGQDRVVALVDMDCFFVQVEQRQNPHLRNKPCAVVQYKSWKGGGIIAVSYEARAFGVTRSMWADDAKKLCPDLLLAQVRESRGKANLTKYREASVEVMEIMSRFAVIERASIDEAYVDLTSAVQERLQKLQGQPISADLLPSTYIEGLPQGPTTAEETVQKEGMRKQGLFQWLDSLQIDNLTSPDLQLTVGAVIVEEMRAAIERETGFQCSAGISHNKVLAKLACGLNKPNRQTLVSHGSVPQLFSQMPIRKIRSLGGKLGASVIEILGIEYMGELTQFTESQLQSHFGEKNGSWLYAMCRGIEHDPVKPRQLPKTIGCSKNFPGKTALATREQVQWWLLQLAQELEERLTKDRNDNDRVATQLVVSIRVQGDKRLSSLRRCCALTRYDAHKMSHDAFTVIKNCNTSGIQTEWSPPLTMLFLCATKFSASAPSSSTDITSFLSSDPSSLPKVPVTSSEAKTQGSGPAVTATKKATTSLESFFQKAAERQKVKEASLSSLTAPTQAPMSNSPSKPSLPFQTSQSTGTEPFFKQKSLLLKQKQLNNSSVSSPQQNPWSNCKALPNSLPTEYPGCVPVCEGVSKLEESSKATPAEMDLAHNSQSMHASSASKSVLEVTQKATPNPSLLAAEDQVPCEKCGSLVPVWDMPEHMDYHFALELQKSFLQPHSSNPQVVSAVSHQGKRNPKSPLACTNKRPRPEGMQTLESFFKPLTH
#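 Pol eta (10 nM) was preincubated with compounds for 15 min at room temperature, after which fluorescent replication substrate (50 nM final) was added to start the reaction. Fluorescence was read kinetically at 0 and 10 min.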
# Pol iota confirm: Confirm cherry-picked inhibitors of human polymerase iota | Potency, µM, most hits filed as inhibitors | Pol iota primer extension, TAMRA/BHQ fluorescence | shares compounds with Pol kappa inh-1 | 77% of 1,500 active; also: potency is read from the fitted curve at half-maximal effect
# Pol kappa inh-2: Pol kappa (human) inhibition, cherry-pick confirmation; shares compounds with Pol eta inh-1; purified Pol-kappa, fluorescent strand-displacement substrate; Potency, µM, hits mostly inhibitors; 76% of 920 active; AID 720501; also: potency is read from the fitted curve at half-maximal effect
# Pol eta inh-2: Pol eta (human) inhibition, cherry-pick confirmation; 64% of 2,600 active; AID 720502; Pol eta primer extension, TAMRA/BHQ fluorescence, 10 min; shares compounds with Pol eta inh-1; Potency, µM, actives largely listed as inhibitors; also: potency is read from the fitted curve at half-maximal effect
# Active calls of the source: *; ? = inconclusive; . = not tested or not shown; [ ] = another dose, or the depositor's remark. Unless noted, calls follow the shape of the dose curve; as a rule, active = well fitted curve in the direction sought with a large enough effect; inconclusive = small, poorly fitted or top-dose-only effect, or another doubt; inactive = no such curve, though single readings can be large; an effect the other way counts as inactive or inconclusive.
SMILES,Pol kappa inh-1,PI5P4Ka inh,FEN1 inh,POLI inh,POLB inh,Pol eta inh-1,Pol iota confirm,Pol eta inh-2,others
O=C1Nc2ccccc2/C1=N/N=C/c1ccc(-c2ccc([N+](=O)[O-])cc2)o1,6%,-5,-9%,31%,-19%,?,?,.,
CCN(CC)c1ccc(/C=C(\C#N)C(=O)c2ccc(Br)cc2)cc1,22µM*,-2,?,?,40µM*,?,67*,43*,Pol kappa inh-2=67*
O=C(O)c1cc(-c2ccc(/C=C3/SC(=S)N(Cc4ccccc4)C3=O)o2)ccc1Cl,79µM*,?,-15%,13µM*,16µM*,10µM*,75*,27*,
COC(CNC(=O)C1CCN(S(=O)(=O)c2ccc3nc4c(c(C(=O)O)c3c2)CC(C)CC4)CC1)OC (stereo unspecified),?,-1,-2%,?,-16%,14µM*,21*,5.4*,
CS(=O)(=O)N1CCN(c2ccc([N+](=O)[O-])c(NCc3ccc(Cl)cc3)c2)CC1,?,2,-5%,8.9µM*,?,?,38*,85*,
COC(=O)c1ccc(N2NC(=O)/C(=C/c3ccc(-c4ccc(Cl)c(C(=O)O)c4)o3)C2=O)cc1,28µM*,?,?,8.9µM*,22µM*,3.2µM*,27*,7.6*,Pol kappa inh-2=4.7*
CC(=O)c1ccc(NC(=O)CSc2nnc3c(n2)[nH]c2ccccc23)cc1,3%,.,?,-18%,8.9µM*,45µM*,?,?,Pol kappa inh-2=47*
O=C1C(Cl)=C(NCCc2ccccc2)C(=O)c2ccccc21,-2%,-85*,?,3.5µM*,.,22µM*,47*,48*,
Cc1cccc(OCc2nnc(SCC(=O)NC3CCCCC3)n2C)c1,0%,-3,20%,12%,42%,-15%,.,.,
C/C(CC(=O)Nc1cccc(Cl)c1Cl)=N\NC(=O)c1ccccc1N,-9%,3,-5%,70%,0%,-10%,.,.,
Cc1cc(C)n2nc(C(=O)OCC(=O)c3cc(C)n(C)c3C)nc2n1,?,?,-7%,?,32µM*,14µM*,?,85*,
N[C@H](CC(=O)O)C(=O)O,-2%[19.4 µM],.,.,.,.,.,.,.,
O=[N+]([O-])c1cc(/C=N/n2c(-c3cccnc3)n[nH]c2=S)ccc1Cl,?,?,56µM*,?,5.6µM*,20µM*,17*,43*,
Cc1nc2cc(NC(=O)NCCCO)ccc2o1,-5%,-10,-6%,79%,-8%,-9%,.,.,
COc1ccc(Cl)cc1Nc1sc(C(=O)c2ccccc2)c(N)c1C(=O)Nc1ccccc1,2%[60.1 µM],.,-17%,26%,-1%,-20%,.,.,
CCCCCCCCCCCCCCCCCCNc1ccn(C2OC(COP(=O)(O)OCC3OC(n4cc(F)c(=O)[nH]c4=O)CC3O)C(O)C2O)c(=O)n1 (stereo unspecified),45µM*,-69*,?,18µM*,.,14µM*,42*,43*,Pol kappa inh-2=27*
Oc1cccc(-c2sc3ccccc3c2-c2ccc(OCCN3CCCCC3)cc2)c1,.,0,.,.,.,.,.,.,
C=CCc1cccc2cc(C(=O)Nc3ccc(CC(=O)O)cc3)c(=O)oc12,?,-28,?,?,22µM*,35µM*,?,67*,
CC(C)c1nc(SCC(=O)Nc2nccs2)c2ccccc2n1,-24%,-3,3%,?,25µM*,32µM*,53*,76*,
S=c1[nH]nc(-c2ccncc2)n1/N=C/C=C/c1ccco1,-89%,?,?,?,20µM*,28µM*,42*,27*,Pol kappa inh-2=30*
O=C(CC1Sc2ccccc2NC1=O)NCc1ccc(Cl)cc1 (stereo unspecified),-7%,0,1%,116%,9%,-24%,.,.,
CCCCOc1ccc(C(=O)N(Cc2ccco2)Cc2ccco2)cc1,-37%,.,-9%,?,22µM*,32µM*,67*,54*,Pol kappa inh-2=15*
CN(C)c1ccc(C(=C2C=CC(=[N+](C)C)C=C2)c2ccccc2)cc1,-11%[12 µM],.,.,.,.,.,.,.,
O=C(CSc1nc(=O)n2ccccc2n1)NC1CCCCC1,-2%,-1,0%,55%,.,-11%,.,.,
Cn1cnnc1SCC(=O)Nc1ncc([N+](=O)[O-])s1,71µM*,-50*,?,7.9µM*,.,2.8µM*,19*,15*,Pol kappa inh-2=3.4*
SMILES,Pol kappa inh-1,PI5P4Ka inh,FEN1 inh,POLI inh,POLB inh,Pol eta inh-1,Pol iota confirm,Pol eta inh-2,others
O=C(CCS(=O)(=O)c1ccc(Br)cc1)NCCc1ccccc1,?,-4,-3%,50µM*,?,20µM*,?,48*,Pol kappa inh-2=17*
Cc1ccc(C)n1-c1sc2c(c1C(=O)O)CCCC2,50µM*,-17,2%,?,14µM*,7.9µM*,60*,27*,
CCNC(=S)N/N=C/c1ccc(F)cc1,.,.,.,.,-7%,.,.,.,
Cc1c(Cl)cccc1NC(=O)c1cc(S(=O)(=O)N2CCCCC2)cn1C,-10%[60.1 µM],.,1%,-24%,17%,-1%,.,.,
Cc1ccc2c(nc3s/c(=C\c4ccc(-c5ccccc5C(=O)O)o4)c(=O)n32)c1C,?,?,-23%,15%,20µM*,10µM*,75*,17*,Pol kappa inh-2=24*
Cc1ccc(C(=O)O)cc1-c1ccc(/C=C2/NC(=O)N(c3ccccc3)C2=O)o1,22µM*,?,?,14µM*,5.6µM*,2.8µM*,19*,30*,Pol kappa inh-2=19*
C=CCn1c(C)cc(C(=O)Cn2c(C(C)O)nc3ccccc32)c1C (stereo unspecified),-1%,9,-5%,137%,61%,-19%,.,.,
CCC(ONc1ccccc1C(F)(F)F)(C(=O)NN(C)C)c1ccccc1 (stereo unspecified),-16%,-1,5%,6%,.,-17%,.,.,
CCOc1ccc(N2CC(c3nc4ccccc4n3Cc3cccc(Cl)c3)CC2=O)cc1 (stereo unspecified),-16%,.,-11%,-8%,1%,-13%,.,.,
N#CC1=C(N)NC(SCc2ccc(Cl)cc2)=C(C#N)C12CCCCC2,?,-2,-22%,?,9%,-13%,.,.,

# High-throughput results deposited in PubChem BioAssay by National Center for Advancing Translational Sciences (NCATS).
